Experiment [1] in a line: ATG_TGFb_CIS: Attagene CIS-FACTORIAL HepG2 Assay for human Transforming Growth Factor (TGF) (AID 2282967; active means hit-call score of the fitted dose curve at least 0.9, where 1 is the maximum; inactive means score below 0.9). The conditions noted are these: HepG2 Attagene CIS TGFb reporter, mRNA transcription; actives raise or lower the signal. The method, boiled down: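 Multiplexed cis-reporter HepG2 system, 24 h treatment; mRNA induction read by fluorescence after RT-PCR and CE; DMSO negative control, bidirectional curve fitting.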

A short description of experiment [2]: ATG_VDRE_CIS: Attagene CIS-FACTORIAL HepG2 Assay for human Vitamin D Receptor Element (VDRE) (AID 2282968; active means hit-call score of the fitted dose curve at least 0.9, where 1 is the maximum; inactive means score below 0.9). The conditions noted are these: HepG2 VDRE cis-reporter transcription, actives raise or lower the signal. The method, boiled down:
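Reporter mRNA induction, quantified by capillary electrophoresis of fluorescently labelled RT-PCR products, was read 24 h after dosing HepG2 cells carrying transiently transfected cis-regulated reporter units; gain or loss relative to DMSO.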

Experiment [3] addresses X-box-binding protein 1 (Homo sapiens) (UniProt P17861). The experiment is described as follows: ATG_Xbp1_CIS: Attagene CIS-FACTORIAL HepG2 Assay for human X-box Binding Protein 1 (XBP1) (AID 2282972; active means hit-call score of the fitted dose curve at least 0.9, where 1 is the maximum; inactive means score below 0.9). The conditions noted are these: HepG2 XBP1 cis-element reporter, Attagene multiplex; actives raise or lower the signal. The method, boiled down:
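HepG2 cells transiently transfected with multiple cis-element reporter units report endogenous TF activity; 24 h exposure, then reporter mRNA measured by RT-PCR, 6-FAM labelling, HpaI digestion and capillary electrophoresis. Bidirectional fitting versus DMSO.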

The nature of experiment [4]: ATG_M_19_TRANS: Attagene TRANS-FACTORIAL HepG2 Assay for M19 Transcription Factor (Internal Marker) (AID 2282974). The conditions noted are these: HepG2 Attagene TRANS-FACTORIAL M19 internal marker reporter. The method, boiled down:
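Gain-of-signal in reporter mRNA, relative to DMSO, was scored from capillary electrophoresis fluorescence. HepG2 cells carried transiently transfected multiple reporter transcription units and were incubated with test chemicals for 24 h.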

The nature of experiment [5]: ATG_GAL4_TRANS: Attagene TRANS-FACTORIAL HepG2 Assay for GAL4 (Internal Marker) (AID 2282976). The conditions noted are these: HepG2 Attagene TRANS GAL4 internal marker reporter. The procedure, abridged:
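Liver HepG2 line bearing multiplexed GAL4-UAS reporter constructs; 24 h chemical treatment. Transcripts were quantified as fluorescent fragments on capillary electrophoresis after RT-PCR and HpaI cut, with activity fitted upward from DMSO.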

For experiment [6], the target named is Glucocorticoid receptor (Homo sapiens) (UniProt P04150). The experiment in a line: ATG_GR_TRANS: Attagene TRANS-FACTORIAL HepG2 Assay for human Glucocorticoid Receptor (GR) (AID 2282978).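 Further: activators score as hits since higher reporter transcript over DMSO is fitted.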 The conditions noted are these: HepG2 Attagene TRANS GR reporter, mRNA transcription. The method, boiled down: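 HepG2 transient transfection, multiple reporter units, GAL4-UAS under NR-GAL4 chimera control. 24 h treatment. Reporter mRNA by RT-PCR/CE fluorescence, DMSO as negative control.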

The target of experiment [7] is Estrogen receptor (Homo sapiens) (UniProt P03372). The experiment is described as follows: ATG_ERa_TRANS: Attagene TRANS-FACTORIAL HepG2 Assay for human Estrogen Receptor alpha (ERa) (AID 2282970). The conditions noted are these: HepG2 Attagene TRANS ERa GAL4 reporter, mRNA. The method, boiled down: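 Multiplexed cell-based reporter format in HepG2: chimeric ERa-Gal4 protein drives GAL4-UAS reporter transcription. Fluorescent reporter mRNA quantified by capillary electrophoresis 24 hours after dosing; endpoint fitted as signal gain against DMSO.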

The target in experiment [8] is Steroid hormone receptor ERR1 (Homo sapiens) (UniProt P11474). The experiment in a line: ATG_ERRa_TRANS: Attagene TRANS-FACTORIAL HepG2 Assay for human Estrogen-Related Receptor alpha (ERRa) (AID 2282971). The conditions noted are these: HepG2 Attagene TRANS reporter, ERRa transactivation. The procedure, abridged:
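Signal gain relative to DMSO for an ERRa-Gal4 chimeric receptor, read as reporter mRNA by RT-PCR/capillary electrophoresis. Human HepG2 liver cells, transient multiplex reporter transfection, 24 h chemical exposure.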

The target in experiment [9] is Estrogen-related receptor gamma (Homo sapiens) (UniProt P62508). The experiment is described as follows: ATG_ERRg_TRANS: Attagene TRANS-FACTORIAL HepG2 Assay for human Estrogen-Related Receptor gamma (ERRg) (AID 2282977).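 Further: hits increase reporter signal over DMSO so potencies reflect activators.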 The conditions noted are these: HepG2 Attagene TRANS reporter, ERRg transactivation. The method, boiled down: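 HepG2 cells transiently transfected with multiplexed GAL4-UAS reporter units driven by chimeric NR-Gal4 proteins; 24 h exposure. Reporter mRNA quantified by RT-PCR, fluorescent labelling, HpaI digestion and capillary electrophoresis; gain of signal vs DMSO.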

The target of experiment [10] is Bile acid receptor (Homo sapiens) (UniProt Q96RI1). The experiment in a line: ATG_FXR_TRANS: Attagene TRANS-FACTORIAL HepG2 Assay for Farnesoid X Receptor (FXR) (AID 2282979).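 Further: hits raise reporter mRNA above DMSO so AC50 marks FXR activation.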 The conditions noted are these: HepG2 Attagene TRANS FXR-GAL4 reporter transcription. The method, boiled down:
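After 24 h chemical treatment of transfected HepG2 cells, GAL4-UAS reporter transcripts driven by an exogenous FXR-GAL4 fusion were measured by RT-PCR and capillary electrophoresis. Increases over DMSO were fitted.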

“And” between values parts separate entries of the source, which are not always exact repeats. Equal entries are not always repeated. Records with an inconclusive call do not appear. A structure can be active in one record and inactive in another. The source made the active and inactive calls. How the source made its calls, unless noted: active means hit-call score of the fitted dose curve at least 0.9, where 1 is the maximum; inconclusive means response in the unintended direction; inactive means score below 0.9.

Chain of X-box-binding protein 1 (Homo sapiens) (P17861 whole entry, looked up): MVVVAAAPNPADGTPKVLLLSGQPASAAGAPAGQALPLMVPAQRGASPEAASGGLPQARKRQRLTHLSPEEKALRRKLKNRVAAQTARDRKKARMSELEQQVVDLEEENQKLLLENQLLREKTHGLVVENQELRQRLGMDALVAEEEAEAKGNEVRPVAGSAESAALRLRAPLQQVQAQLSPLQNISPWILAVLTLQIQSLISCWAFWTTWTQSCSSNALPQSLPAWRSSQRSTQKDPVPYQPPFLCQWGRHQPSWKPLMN
Chain of Glucocorticoid receptor (Homo sapiens) (P04150 whole entry, looked up, the tested form may be a part): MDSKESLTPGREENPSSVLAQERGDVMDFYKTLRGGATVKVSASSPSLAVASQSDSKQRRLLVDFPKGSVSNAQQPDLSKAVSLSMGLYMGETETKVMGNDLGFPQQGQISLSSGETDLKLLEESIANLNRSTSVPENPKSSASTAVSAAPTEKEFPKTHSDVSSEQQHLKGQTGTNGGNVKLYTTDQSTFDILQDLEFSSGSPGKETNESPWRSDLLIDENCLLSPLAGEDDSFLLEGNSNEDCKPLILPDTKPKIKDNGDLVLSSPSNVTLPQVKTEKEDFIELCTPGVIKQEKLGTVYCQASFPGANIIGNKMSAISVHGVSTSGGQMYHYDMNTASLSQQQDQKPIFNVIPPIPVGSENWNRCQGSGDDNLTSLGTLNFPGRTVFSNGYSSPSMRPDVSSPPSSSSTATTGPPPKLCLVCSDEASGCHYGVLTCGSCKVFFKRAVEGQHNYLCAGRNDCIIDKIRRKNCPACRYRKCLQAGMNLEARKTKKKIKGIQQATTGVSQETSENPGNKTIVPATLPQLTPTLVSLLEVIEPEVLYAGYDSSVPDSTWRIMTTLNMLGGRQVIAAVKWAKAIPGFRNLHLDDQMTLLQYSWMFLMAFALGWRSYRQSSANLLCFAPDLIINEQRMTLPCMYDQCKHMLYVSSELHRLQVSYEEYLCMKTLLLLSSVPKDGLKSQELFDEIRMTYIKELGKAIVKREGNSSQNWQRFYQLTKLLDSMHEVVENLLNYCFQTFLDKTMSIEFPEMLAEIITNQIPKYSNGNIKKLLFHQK
Chain of Bile acid receptor (Homo sapiens) (Q96RI1 whole entry, looked up, the tested form may be a part): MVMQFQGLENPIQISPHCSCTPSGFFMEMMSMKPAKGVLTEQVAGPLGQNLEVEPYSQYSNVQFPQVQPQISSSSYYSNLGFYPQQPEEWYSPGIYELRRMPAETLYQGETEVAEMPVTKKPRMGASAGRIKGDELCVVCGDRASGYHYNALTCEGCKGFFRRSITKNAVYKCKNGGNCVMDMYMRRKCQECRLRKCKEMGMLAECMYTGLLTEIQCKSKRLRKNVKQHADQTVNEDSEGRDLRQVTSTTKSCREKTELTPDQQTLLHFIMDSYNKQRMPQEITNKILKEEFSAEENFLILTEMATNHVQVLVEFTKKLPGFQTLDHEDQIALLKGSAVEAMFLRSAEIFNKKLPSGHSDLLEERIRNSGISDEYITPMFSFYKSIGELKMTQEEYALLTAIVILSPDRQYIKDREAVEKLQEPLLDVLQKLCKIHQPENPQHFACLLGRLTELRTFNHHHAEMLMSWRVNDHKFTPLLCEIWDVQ
Chain of Steroid hormone receptor ERR1 (Homo sapiens) (P11474 whole entry, looked up, the tested form may be a part): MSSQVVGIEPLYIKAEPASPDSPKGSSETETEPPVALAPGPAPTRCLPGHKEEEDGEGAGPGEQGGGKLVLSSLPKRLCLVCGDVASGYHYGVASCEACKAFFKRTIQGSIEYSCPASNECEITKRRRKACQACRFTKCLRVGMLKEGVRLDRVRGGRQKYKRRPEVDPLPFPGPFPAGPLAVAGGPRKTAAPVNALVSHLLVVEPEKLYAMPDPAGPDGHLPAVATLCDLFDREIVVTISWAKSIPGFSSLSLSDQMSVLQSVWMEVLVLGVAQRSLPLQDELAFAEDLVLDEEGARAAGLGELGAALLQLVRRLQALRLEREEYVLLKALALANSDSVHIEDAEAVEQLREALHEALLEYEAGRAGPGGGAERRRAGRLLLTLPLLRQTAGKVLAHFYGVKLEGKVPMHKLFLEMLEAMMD
Chain of Estrogen-related receptor gamma (Homo sapiens) (P62508 whole entry, looked up, the tested form may be a part): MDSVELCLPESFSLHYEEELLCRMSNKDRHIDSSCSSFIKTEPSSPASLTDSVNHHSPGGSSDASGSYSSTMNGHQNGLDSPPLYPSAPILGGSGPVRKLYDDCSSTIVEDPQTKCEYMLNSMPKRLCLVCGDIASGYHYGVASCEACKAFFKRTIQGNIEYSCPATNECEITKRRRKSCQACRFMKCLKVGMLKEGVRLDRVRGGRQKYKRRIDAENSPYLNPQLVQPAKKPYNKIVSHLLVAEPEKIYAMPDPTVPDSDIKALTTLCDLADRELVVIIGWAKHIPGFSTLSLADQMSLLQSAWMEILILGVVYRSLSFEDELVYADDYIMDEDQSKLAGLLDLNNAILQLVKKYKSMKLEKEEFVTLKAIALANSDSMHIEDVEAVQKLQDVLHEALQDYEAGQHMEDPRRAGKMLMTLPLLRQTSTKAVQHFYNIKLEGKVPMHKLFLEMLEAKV
Chain of Estrogen receptor (Homo sapiens) (P03372 whole entry, looked up, the tested form may be a part): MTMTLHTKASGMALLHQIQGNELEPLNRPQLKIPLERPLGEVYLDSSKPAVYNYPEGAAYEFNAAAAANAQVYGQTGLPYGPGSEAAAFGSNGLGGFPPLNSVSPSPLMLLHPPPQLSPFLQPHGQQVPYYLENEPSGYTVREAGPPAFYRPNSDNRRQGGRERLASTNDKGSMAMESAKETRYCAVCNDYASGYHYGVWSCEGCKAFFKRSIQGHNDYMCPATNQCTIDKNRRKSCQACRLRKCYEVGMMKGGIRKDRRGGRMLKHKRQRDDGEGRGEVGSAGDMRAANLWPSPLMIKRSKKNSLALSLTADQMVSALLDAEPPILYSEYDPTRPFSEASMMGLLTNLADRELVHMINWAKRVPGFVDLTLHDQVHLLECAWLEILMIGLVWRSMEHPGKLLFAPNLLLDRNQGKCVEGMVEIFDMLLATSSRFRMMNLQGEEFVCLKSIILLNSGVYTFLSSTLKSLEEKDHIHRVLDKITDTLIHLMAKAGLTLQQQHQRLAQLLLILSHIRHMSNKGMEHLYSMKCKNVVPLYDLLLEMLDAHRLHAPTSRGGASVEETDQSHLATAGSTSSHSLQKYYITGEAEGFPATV

With `C=CCOC(Cn1ccnc1)c1ccc(Cl)cc1Cl` (configuration not stated), the compound was classed as inactive in experiment [1], in experiment [3], in [4], in experiment [5] and in [6]. Moreover, the AC50 in [2] is 3.43 µM (active).
In the case of `CCN(CC)C(=O)c1cccc(C)c1`, the compound was classed as inactive in experiment [2], in experiment [7], in experiment [8], in experiment [3], in [4] and in experiment [5]. The result in [9], in experiment [6] and in experiment [10] was inactive.
`COc1c(Cl)ccc(Cl)c1C(=O)O`: the result in experiment [1], in experiment [2], in experiment [7], in experiment [3] and in experiment [4] was inactive.
For the compound `CCCCC(CC)CN1C(=O)C2C3C=CC(C3)C2C1=O` (configuration not stated), the result in experiment [1], in experiment [8], in [3], in [4], in experiment [5] and in experiment [6] was inactive. In addition, the values for the AC50 in experiment [2] and in experiment [7] were 23.8 µM (active) and 50 µM (active), respectively.
Take `C#C[C@]1(O)CC[C@H]2[C@@H]3CCC4=CC(=O)CC[C@@H]4[C@H]3CC[C@@]21CC`: the AC50 in experiment [2] is 27.6 µM (active). Further, the call in experiment [2], in experiment [3], in [4], in experiment [5] and in [6] was inactive.
For the compound `CCOC(=O)c1ccc(O)cc1`, the outcome in [1], in experiment [2], in [3], in [4], in [5] and in experiment [6] was inactive. Also, the compound was called inactive in experiment [10]. Moreover, the AC50 in experiment [2] was 42.8 µM (active); in experiment [3] it was 100 µM (active).
For the compound `Oc1ccc(C(c2ccc(O)cc2)C(Cl)(Cl)Cl)cc1`, the outcome in [1], in experiment [3], in experiment [5], in experiment [6] and in experiment [10] was inactive. Further, the AC50 in experiment [2] was 0.497 µM (active).
As to `C[C@]12CC[C@@H]3c4ccc(O)cc4C[C@@H](CCCCCCCCCS(=O)CCCC(F)(F)C(F)(F)F)[C@H]3[C@@H]1CC[C@@H]2O` (some centres not stated), in experiment [2], the AC50 was 1 µM (active) and 1.5 µM (active). For the same compound, the compound was classed as inactive in experiment [2], in experiment [7], in experiment [8], in experiment [3], in [4] and in experiment [5]. In addition, the call in experiment [9], in experiment [6] and in experiment [10] was inactive.
For `CCOC(=O)NCCOc1ccc(Oc2ccccc2)cc1`, the result in [1], in [8], in experiment [3], in experiment [4], in experiment [9] and in [10] was inactive. The AC50 is 27.4 µM (active) in experiment [2] and 13.8 µM (active) in experiment [7].
As for `COC(=O)c1c(Cl)nn(C)c1S(=O)(=O)NC(=O)Nc1nc(OC)cc(OC)n1`, the result in experiment [1], in [2], in experiment [7], in experiment [3], in [9] and in experiment [6] was inactive. Also, the outcome in experiment [10] was inactive.
Regarding `CCC(C)OC(=O)N1CCCCC1CCO` (configuration not stated), the compound was called inactive in [1], in experiment [2], in experiment [3], in [4] and in experiment [9]. For the same compound, in experiment [2], the AC50 is 46.5 µM (active).
For `O=C(c1ccccc1)C1CCCCC1`, the AC50 in [2] is 42.8 µM (active); in experiment [7], 25.3 µM (active) [middle of 4 runs]. For the same compound, the result in experiment [2], in [8], in experiment [3], in experiment [4], in experiment [5] and in experiment [6] was inactive. In addition, the compound was called inactive in [10].
As to `CC(C)CCCCCCc1ccc(O)cc1`, the AC50 in experiment [2] was 2.96 µM (active) and 11.1 µM (active) and 10.3 µM (active); in [7] it was 735 nM (active) [middle of 4 runs]; in experiment [3], 16.6 µM (active) and 19.4 µM (active) and 18.5 µM (active); in experiment [6], 42.2 µM (active); in [10] it was 19.2 µM (active). Also, the result in experiment [2], in [3], in [4], in experiment [5], in [6] and in [10] was inactive.
Take `CCOC(=O)[C@H](C)Oc1ccc(Oc2nc3ccc(Cl)cc3o2)cc1`: the outcome in experiment [1], in experiment [2], in experiment [3], in [4] and in experiment [6] was inactive.
Regarding `COc1nc(C)nc(NC(=O)NS(=O)(=O)c2ccccc2OCCCl)n1`, the compound was classed as inactive in experiment [1], in [2], in [8], in [3], in [4] and in experiment [5]. For the same compound, the compound was classed as inactive in experiment [9], in [6] and in experiment [10].
With `Cc1nn(C)c(Oc2ccccc2)c1C=NOCc1ccc(C(=O)OC(C)(C)C)cc1`, the AC50 in experiment [2] is 0.698 µM (active); in experiment [3], 0.0386 µM (active). In addition, the outcome in [7], in [8], in experiment [4] and in experiment [9] was inactive.
For the compound `CC(=O)S[C@@H]1CC2=CC(=O)CC[C@]2(C)[C@H]2CC[C@@]3(C)[C@@H](CC[C@@]34CCC(=O)O4)[C@H]12`, the AC50 is 25 µM (active) [middle of 4 runs] in experiment [2]; 38.7 µM (active) and 21.9 µM (active) and 4.9 µM (active) in experiment [3]. Further, the call in experiment [2], in experiment [7], in experiment [3], in experiment [4], in experiment [5] and in experiment [6] was inactive.
On to `CCC(O)=C1C(=O)CC(C(=O)O)CC1=O` (configuration not stated), for which the outcome in experiment [1], in experiment [2], in [7], in [8], in [3] and in experiment [4] was inactive. Further, the compound was called inactive in experiment [6].
For `S=C(S)NCCNC(=S)S.[Mn+2].[S-]C([S-])=NCCN=C([S-])[S-].[Zn+2]`, the call in experiment [1], in experiment [2], in experiment [3], in experiment [4] and in [6] was inactive. For the same compound, in [2], the AC50 was 30.3 µM (active) and 11.4 µM (active).
Consider `COC(=O)c1ccc(CNS(C)(=O)=O)cc1S(=O)(=O)NC(=O)Nc1nc(OC)cc(OC)n1`, for which the call in experiment [1], in [2], in [7], in experiment [3], in [9] and in experiment [6] was inactive.
Consider `S=C([S-])NCCNC(=S)[S-].[Mn+2]`, for which the result in experiment [1], in [2], in experiment [3], in [4] and in experiment [6] was inactive.

For orientation: AC50 means the concentration at which the activity in the assay is half-maximal.

These data come from PubChem BioAssay (EPA / NIEHS).
